Assay outcomes deposited in PubChem BioAssay by Broad Institute.
T cruzi growth-1 = inhibitors of T. cruzi proliferation; 77,000 tested, 5.9% active; T. cruzi beta-gal in NIH3T3, GalScreen luminescence, 90 h; AID 624255; inhibition, % at 8.34 µM;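 active means mean inhibition above about 93%, with at least 55% of replicates each passing it, limit read from the data, passing the limit was not always enough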
C diff HTS = inhibitors of Clostridium difficile growth. Clostridium difficile clinical isolate growth, OD600, 24 h; hits give low values. growth activity, negative = inhibition, % at 16 µg/mL (by protocol). 86,000 tested, 0.25% active;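 active means mean growth activity at or below -80% and every replicate also at or below -80%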;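 further: 0% = DMSO wells and -100% = levofloxacin 16 µg/mL wells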
Pf Dd2 growth = blocks growth of Plasmodium falciparum Dd2 parasites. P. falciparum Dd2 growth, SYBR Green, 72 h; hits give low values. activity change, % at 10 µM. 94,000 tested, 2.3% active. AID 1159554; in the data active means activity change below about -80%
T cruzi growth-2 = blocks T. cruzi growth in NIH3T3 host cells; AID 651739; 5,600 tested, 72% active; shares compounds with T cruzi growth-1; T. cruzi beta-gal in NIH3T3, GalScreen luminescence, 90 h; inhibition, % at 8.35 µM;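 active means mean replicate inhibition above about 95% and at least 55% of replicates individually reaching it, limit read from the data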
T cruzi growth-3 = inhibitors of T. cruzi proliferation; 5,600 tested, 21% active; inhibition, % at 2.09 µM; shares compounds with T cruzi growth-1; T. cruzi beta-gal in NIH3T3, GalScreen luminescence, 90 h;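 active means mean inhibition above about 95%, with at least 55% of replicates also reaching it, limit read from the data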;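 further: plate controls were neutral control median for no effect and positive control median for full effect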
3T3 cytotox = NIH/3T3 (mouse) viability loss. cytotoxicity (signal decrease), % at 8.35 µM. AID 651742. 5,600 tested, 14% active. NIH/3T3 viability, CellTiter-Glo ATP luminescence, 90 h. shares compounds with T cruzi growth-1;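 active means mean signal decrease across replicates above about 35% based on untreated-well scatter, with enough replicates individually passing, limit read from the data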;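 further: 0% = median of neutral control wells and 100% = median of positive control wells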
3T3 cytotox 2 = cytotoxicity in mouse NIH/3T3 fibroblasts; shares compounds with T cruzi growth-1; NIH/3T3 viability, CellTiter-Glo ATP luminescence, 90 h; inhibition, % at 24.9 µM; 5,600 tested, 56% active;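 active means mean loss of cell viability signal at or above a set limit, and enough replicates individually reaching it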;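 further: 0% = median of neutral control wells and 100% = median of positive control wells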
An asterisk follows results filed as active; ? = inconclusive; nt = no result given; ! = not confirmed by another sample. The list is not random: actives were taken first. Their share in the collection is about 6.8%.

SMILES	T cruzi growth-1	C diff HTS	Pf Dd2 growth	T cruzi growth-2	T cruzi growth-3	3T3 cytotox	3T3 cytotox 2
C[C@@H]1CN([C@H](C)CO)C(=O)c2cccc(NC(=O)NC3CCCCC3)c2O[C@@H]1CN(C)Cc1ccc(-c2ccccc2)cc1	115*	17	-34	101*	67	6	?
O=C(NC1CCCC1)N1CCCCN2[C@@H](CO)[C@H](c3ccc(-c4ccccc4)cc3)[C@@H]2C1	113*	2	1	95*	43	3	95*
O=C(NCCc1ccncc1)[C@@H]1[C@@H](CO)[C@@H]2Cn3c(ccc(-c4cccnc4)c3=O)[C@@H]2N1C(=O)C1CC1	-6	2	15	nt	nt	nt	nt
CO[C@@H](CN(C)C(=O)Nc1ccc(F)cc1)[C@H](C)CN(Cc1ccccc1Cl)[C@H](C)CO	-78	nt	-16	nt	nt	nt	nt
CCCC#Cc1ccc2c(c1)O[C@H](CN(C)C(=O)c1ccccc1F)[C@@H](C)CN([C@H](C)CO)S2(=O)=O	111*	18	-78	110*	84	-19	8
C[C@@H]1CN([C@@H](C)CO)C(=O)c2cc(C#Cc3ccccc3)cnc2O[C@@H]1CN(C)S(=O)(=O)c1ccccc1F	52	4	-53	nt	nt	nt	nt
C[C@H](CO)N1C[C@H](C)[C@H](CN(C)C(=O)CN(C)C)Oc2cc(C#Cc3ccccc3)ccc2S1(=O)=O	-18	14	?	nt	nt	nt	nt
C[C@H](CO)N1C[C@H](C)[C@H](CN(C)Cc2ccc(C(=O)Nc3ccccc3N)cc2)OCc2cnnn2CCCC1=O	106*	-5	-26	108*	59	18	26
CO[C@@H]1CN(C)C(=O)c2ccc(NS(=O)(=O)c3ccccc3)cc2OC[C@H](C)N(Cc2ccccn2)C[C@H]1C	nt	1	27	nt	nt	nt	nt
CC(C)NC(=O)N(C)C[C@@H]1OCCCC[C@H](C)Oc2ccc(NC(=O)Nc3ccc(C(F)(F)F)cc3)cc2C(=O)N([C@@H](C)CO)C[C@@H]1C	?	-9	-47	109*	78	12	-1
COc1cccc(-c2ccccc2[C@@H]2[C@@H](CO)N(C(=O)Cc3ccccc3)[C@H]2C#N)c1	nt	12	-17	nt	nt	nt	nt
COc1cccc(S(=O)(=O)N2CC3(CN(C(=O)Nc4ccc(F)cc4)[C@@H](CO)c4[nH]c5cc(OC)ccc5c43)C2)c1	nt	-1	-51	nt	nt	nt	nt
N#C[C@H]1[C@@H](c2ccc(C#Cc3ccccc3F)cc2)[C@@H](CO)N1C(=O)C1CC1	103*	7	-65	104*	104*	5	30*
N#Cc1ccc(-c2ccc3c(c2)[C@H]2[C@H](CCN2C(=O)c2ccc4c(c2)OCO4)[C@@H](CO)N3)cc1	26	2	-60	nt	nt	nt	nt
COc1ccc(NC(=O)N(C)C[C@H]2Oc3ncc(C#C[C@@H](C)O)cc3C(=O)N([C@@H](C)CO)C[C@@H]2C)cc1	55	4	11	nt	nt	nt	nt
COc1ccc(NC(=O)Nc2ccc3c(c2)CC(=O)N([C@@H](C)CO)C[C@@H](C)[C@H](CN(C)S(=O)(=O)c2ccc(F)cc2)O3)cc1	10	-4	-1	nt	nt	nt	nt
C[C@@H]1CCCCO[C@H](CN(C)S(=O)(=O)c2ccc(F)cc2)[C@@H](C)CN([C@H](C)CO)C(=O)c2cc(NC(=O)NC3CCCCC3)ccc2O1	29	15	-26	nt	nt	nt	nt
Cc1ccc(S(=O)(=O)N2CC[C@@H]3[C@@H](CO)N(C)c4ccc(-c5ccccc5F)cc4[C@@H]32)cc1	75	20	29	nt	nt	nt	nt
C[C@H]1CN([C@@H](C)CO)S(=O)(=O)c2ccc(C3=CCCCC3)cc2O[C@H]1CN(C)C(=O)C1CCCCC1	123*	-2	-47	104*	91	-15	107*
CCCC(=O)Nc1ccc2c(c1)C(=O)N(C)[C@@H]1CC[C@H](CC(=O)NCCN3CCCCC3)O[C@H]1CO2	-7	-7	-19	nt	nt	nt	nt
CCC(=O)Nc1ccc2c(c1)OC[C@H](C)N(C(=O)c1ccc(F)cc1)C[C@@H](C)[C@@H](OC)CN(C)C2=O	104*	nt	4	-12	1	-5	-2
COc1ccccc1NC(=O)N[C@@H]1CC[C@@H](CCNC(=O)Cc2ccccn2)O[C@H]1CO	nt	0	4	nt	nt	nt	nt
